The values below come from PubChem BioAssay (NCATS).

Records with an inconclusive call do not appear. Active and inactive are the calls of the source. Calls follow the shape of the dose curve; as a rule, active = well fitted inhibition curve with a large enough effect; inconclusive = small, poorly fitted or top-dose-only effect; inactive = flat fitted curve, though single readings scatter.

What all share (experiment): qHTS profiling for inhibitors of Plasmodium falciparum proliferation (AID 504749); also: nearly all actives have a fitted effect of over 60% in size
What all share (details): P. falciparum in erythrocytes, SYBR Green DNA, 72 h; series mostly up to 28.7 µM

The test system of one assay is CP315. The procedure, abridged:
(§1)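 Three-day growth assay of blood-stage parasites in erythrocytes (0.3% parasitemia, 2.5% hematocrit) at 37 C, 5% CO2, quantified by SYBR Green DNA staining after overnight detergent lysis.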

In a further assay the test system is CP329. A digest of the protocol: as §1
The next assay relates to CP335. A digest of the protocol: as §1
Another assay deals with DFO2036. A digest of the protocol:
as §1

A further assay has as its system DIV14. The procedure, abridged:
as §1

A further assay has as its system DIV17. The procedure, abridged:
as §1

A further assay deals with DIV30. The procedure, abridged: as §1
For a further assay, the system named is Dd2. The procedure, abridged:
as §1

A further assay has as its system ECU. The procedure, abridged:
as §1

The next assay concerns FAB9. A digest of the protocol:
as §1

For a further assay, the system named is GB4. The procedure, abridged: as §1
Another assay concerns HB3. A digest of the protocol:
as §1

In another assay the test system is ICS. A digest of the protocol: as §1
The test system of another assay is JCK. The procedure, abridged: as §1
In another assay the test system is N140. A digest of the protocol: as §1
For the next assay, the system named is P93_24. The procedure, abridged: as §1
The subject of the next assay is P94_40. The procedure, abridged:
as §1

The next assay relates to PAD. The procedure, abridged: as §1
A further assay concerns PC15. A digest of the protocol:
as §1

Another assay deals with CP325. The procedure, abridged:
as §1
Potency is read from the fitted curve at half-maximal effect.

Regarding `Cc1c(Cn2ccnc2)c2ccccc2n1CCC(=O)O`, the call in the assay with CP315, in the assay on CP329 and in the assay with DIV30 was inactive. In addition, the Potency entry in the assay on CP335, in the assay with DFO2036, with DIV14, with DIV17, with Dd2 and with ECU was “inactive” in each case. In addition, the Potency result with FAB9, in the assay with GB4, with HB3, in the assay on ICS, in the assay with JCK and with N140 was “inactive” each time. For the same compound, the Potency result with P93_24, in the assay with P94_40, in the assay with PAD and with PC15 was “inactive” throughout.

`O=C(/C=C/c1ccccc1)OCc1ccccc1`: the result in the assay with CP315, with CP325, in the assay with CP329 and with DIV30 was inactive. The Potency entry with DFO2036, in the assay with DIV14, in the assay with DIV17, in the assay with Dd2, in the assay with ECU and in the assay on FAB9 was “inactive” each time. Besides, the Potency entry in the assay on GB4, in the assay on HB3, with JCK, in the assay with N140, with P93_24 and in the assay with P94_40 was “inactive” in each case. The Potency result in the assay on PAD and in the assay with PC15 was “inactive” each time.

With `O=C(O)CCC(=O)O`, the outcome in the assay with CP315, in the assay with CP325, in the assay on CP329 and in the assay with DIV30 was inactive. Moreover, the Potency entry in the assay on DFO2036, in the assay with DIV14, with DIV17, in the assay on Dd2, in the assay with ECU and in the assay on FAB9 was “inactive” in each case. The Potency result in the assay on GB4, with HB3, in the assay on ICS, in the assay with JCK, in the assay with N140 and in the assay on P93_24 was “inactive” in each case. The Potency result in the assay with P94_40, in the assay with PAD and with PC15 was “inactive” in each case.

On to `CCN1CC(CCN2CCOCC2)C(c2ccccc2)(c2ccccc2)C1=O` (stereo not drawn), for which the compound was called inactive in the assay on CP315, with CP325, in the assay with CP329 and in the assay with DIV30. For the same compound, the Potency entry with DFO2036, with DIV17, in the assay with FAB9, with HB3, with JCK and in the assay on PAD was “inactive” throughout. In the assay with PC15, the Potency entry was “inactive”. Moreover, the Potency in the assay with Dd2 was 12.6 µM (active).

Consider `COC(=O)c1ccccc1C(=O)c1ccc(OCCN2CCCCC2)cc1`, for which the result in the assay on CP315, in the assay with CP325, in the assay on CP329 and in the assay with DIV30 was inactive. The Potency entry with CP335, in the assay with DFO2036, with ECU, in the assay on FAB9, with GB4 and in the assay on HB3 was “inactive” throughout. Also, the Potency result with ICS, in the assay with JCK, in the assay with N140, with P93_24, in the assay with P94_40 and with PAD was “inactive” in each case. In addition, the Potency entry in the assay on PC15 is “inactive”.

As for `Cc1cc(O)cc(C)c1Cl`, the call in the assay on CP315, in the assay on CP325 and in the assay with CP329 was inactive. For the same compound, the Potency result in the assay with FAB9 was “inactive”. Further, the Potency in the assay on ICS is 3.55 µM (active).

As for `Nc1c2c(nc3c1CCC3)CCCC2`, the Potency in the assay with DIV14 is 13.5 µM (active); with DIV17, 15.1 µM (active); in the assay on Dd2 it was 12.6 µM (active); in the assay with GB4, 16.9 µM (active); in the assay with HB3, 10 µM (active); in the assay with ICS, 12.6 µM (active). Moreover, the Potency in the assay on P94_40 was 11.2 µM (active).

For the compound `C[C@H]1COc2c(C3(N)CC3)c(F)cc3c(=O)c(C(=O)O)cn1c23`, the call in the assay on CP315, with CP325, in the assay on CP329 and with DIV30 was inactive. Moreover, the Potency result with DFO2036, in the assay with DIV17, in the assay with Dd2, with ECU, in the assay with FAB9 and with HB3 was “inactive” each time. Further, the Potency result with ICS, with JCK, in the assay on N140, in the assay with P93_24, with P94_40 and with PAD was “inactive” throughout. Also, the Potency entry with PC15 is “inactive”.

For `CC(CN(C)C)C(C)(O)Cc1ccc(Cl)cc1` (stereo not drawn), in the assay with CP315, the outcome was inactive. For the same compound, the Potency entry in the assay with DFO2036, with FAB9, with HB3, in the assay on JCK, in the assay with PAD and with PC15 was “inactive” each time. The Potency in the assay on DIV17 is 6.01 µM (active); with Dd2, 7.94 µM (active); with GB4, 6.75 µM (active).

As to `O=C1c2ccccc2C(=O)C1c1ccc(Br)cc1`, the call with CP325, with CP329 and in the assay with DIV30 was inactive. The Potency with Dd2 was 11.2 µM (active); in the assay on GB4, 9.53 µM (active); in the assay with ICS, 11.2 µM (active); with P94_40, 10 µM (active). The Potency result in the assay on FAB9, in the assay with HB3, with JCK, with N140 and in the assay with PC15 was “inactive” throughout.

Consider `Nc1ncnc(Nc2ccccc2)n1`, for which the outcome in the assay on CP315, with CP325, in the assay on CP329 and in the assay on DIV30 was inactive. Moreover, the Potency entry in the assay with DIV14, with Dd2, in the assay with ECU, with FAB9, in the assay on GB4 and in the assay with HB3 was “inactive” throughout. The Potency result with ICS, in the assay on JCK, in the assay with N140, with P93_24, in the assay with P94_40 and with PAD was “inactive” each time. Further, in the assay with PC15, the Potency result is “inactive”.

In the case of `NC(=O)c1ccc([N+](=O)[O-])cc1Cl`, the result in the assay on CP315, with CP325, in the assay on CP329 and in the assay on DIV30 was inactive. For the same compound, the Potency entry in the assay with DFO2036, in the assay on Dd2, in the assay on FAB9, in the assay with JCK and in the assay with P94_40 was “inactive” throughout. For the same compound, the Potency in the assay on HB3 was 12.6 µM (active); with ICS it was 4.47 µM (active).

On to `Cc1onc(-c2ccccc2)c1-c1ccc(S(N)(=O)=O)cc1`, for which the call in the assay with CP325, in the assay on CP329 and in the assay on DIV30 was inactive. Further, the Potency result in the assay on CP335, in the assay with DFO2036, with DIV14, in the assay on DIV17, with Dd2 and in the assay with ECU was “inactive” throughout. Moreover, the Potency entry in the assay on FAB9, in the assay with GB4, in the assay with HB3, in the assay on ICS, in the assay on JCK and in the assay on N140 was “inactive” throughout. Besides, the Potency entry in the assay on P93_24, in the assay with P94_40, in the assay with PAD and in the assay on PC15 was “inactive” each time.
